Measurements from PubChem BioAssay AID1159580 (chemical genetic matrix, 2015).
Where “and” joins values, the source holds several entries; their conditions need not be identical. Equal entries are not always repeated. The whole screen tested about 5,500 compounds, of which about 2,000 (36%) were called active. Not shown: some 18% with an inconclusive outcome. Rule as the data show it: active = normalized growth mostly below about 0.91 (no sharp cut-off); inconclusive = no clear call, values can overlap the other calls; inactive = mostly above about 0.92. Some of the results follow.

Assay: chemical genetic growth profiling, strain panel (AID 1159580);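 also: tested at 20 µM; growth read once vehicle control cultures reached saturation at 30 °C; 1 = growth at the plate median or of vehicle wells; lower values mean less growth of the strain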
Conditions: S. cerevisiae deletion strains, growth OD

Measured: normalized growth

CC(C)(C)NCC(O)COc1cccc2c1C[C@H](O)[C@H](O)C2 (stereo not given in full)
inactive: locus YAL021C, strain ccr4, hits give low values 0.99 | locus YAL026C, strain drs2, hits give low values 1.01 | locus YAL030W, strain snc1, hits give low values 0.995 | locus YBL061C, strain skt5, hits give low values 1 | locus YBR009C, strain hhf1, hits give low values 0.999 | locus YBR021W, strain FUR4, hits give low values 1.03 | locus YBR023C, strain chs3, hits give low values 1.01 | locus YBR171W, strain sec66, hits give low values 1.01 | locus YBR229C, strain ROT2, hits give low values 1.01 | locus YBR231C, strain swc5, hits give low values 1 | locus YBR279W, strain paf1, hits give low values 1 | locus YCL011C, strain gbp2, hits give low values 1 | locus YCL016C, strain dcc1, hits give low values 1 | locus YCL029C, strain bik1, hits give low values 0.997 | locus YCL061C, strain MRC1, hits give low values 1.01 | locus YCL069W, strain vba3, hits give low values 1 | locus YCR088W, strain abp1, hits give low values 1 | locus YDL005C, strain med2, hits give low values 1.01 | locus YDL035C, strain GPR1, hits give low values 0.983 | locus YDL040C, strain nat1, hits give low values 0.999 | locus YDL074C, strain BRE1, hits give low values 1.06 | locus YDL101C, strain DUN1, hits give low values 0.999 | locus YDL134C, strain PPH21, hits give low values 1 | locus YDL185W, strain tfp1, hits give low values 0.96 | locus YDL192W, strain arf1, hits give low values 0.982 | locus YDR001C, strain nth1, hits give low values 1.01 | locus YDR069C, strain doa4, hits give low values 1 | locus YDR101C, strain arx1, hits give low values 1.05 | locus YDR137W, strain rgp1, hits give low values 1.01 | locus YDR150W, strain NUM1, hits give low values 0.992 | locus YDR159W, strain sac3, hits give low values 1 | locus YDR162C, strain NBP2, hits give low values 0.964 | locus YDR195W, strain ref2 0.999 | locus YDR297W, strain sur2, hits give low values 1 | locus YDR318W, strain mcm21, hits give low values 0.979 | locus YDR334W, strain swr1, hits give low values 1.02 | locus YDR335W, strain msn5, hits give low values 1 | locus YDR388W, hits give low values 0.989 | locus YDR392W, strain spt3, hits give low values 1.01 | locus YDR502C, strain sam2, hits give low values 0.99 | locus YEL003W, strain gim4, hits give low values 1 | locus YEL037C, strain rad23, hits give low values 1.01 | locus YEL061C, strain CIN8 (second series), hits give low values 1.01 | locus YEL061C, strain CIN8, hits give low values 0.999 | locus YER015W, strain faa2, hits give low values 0.999 | locus YER016W, strain bim1, hits give low values 1.01 | locus YER110C, hits give low values 0.976 | locus YER111C, strain swi4, hits give low values 1 | locus YER155C, strain BEM2 (second series), hits give low values 0.997 | locus YER155C, strain BEM2, hits give low values 0.999 | locus YER167W, strain BCK2, hits give low values 0.996 | locus YFR010W, strain ubp6, hits give low values 1.02 | locus YGL078C, strain dbp3, hits give low values 0.989 | locus YGL086W, strain mad1, hits give low values 1.02 | locus YGL167C, strain pmr1, hits give low values 1 | locus YGL173C, strain kem1, hits give low values 1.01 | locus YGL227W, strain vid30, hits give low values 1.01 | locus YGL240W, strain doc1, hits give low values 1 | locus YGL248W, strain PDE1, hits give low values 1.01 | locus YGL253W, strain hxk2, hits give low values 1.02 | locus YGR135W, strain pre9, hits give low values 0.951 | locus YGR229C, strain SMI1, hits give low values 0.989 | locus YGR252W, strain gcn5, hits give low values 0.986 | locus YHR013C, strain ard1, hits give low values 1.03 | locus YHR027C, strain rpn1, hits give low values 1 | locus YHR030C, strain SLT2, hits give low values 0.992 and 1.02 | locus YHR079C, strain IRE1 (second series), hits give low values 0.987 | locus YHR079C, strain IRE1, hits give low values 1.01 | locus YHR094C, strain hxt1, hits give low values 0.995 | locus YHR129C, strain ARP1, hits give low values 0.991 | locus YHR142W, strain chs7, hits give low values 1.01 | locus YHR200W, strain rpn10, hits give low values 0.987 | locus YIL066C, strain RNR3, hits give low values 1 | locus YIL073C, strain SPO22, hits give low values 0.883 | locus YIL125W, strain kgd1, hits give low values 0.998 | locus YIR030C, strain dcg1, hits give low values 0.984 | locus YJL092W, strain hpr5, hits give low values 1.01 | locus YJL095W, strain BCK1 (second series), hits give low values 1.01 | locus YJL095W, strain BCK1, hits give low values 1.02 and 1.04 | locus YJL115W, strain asf1, hits give low values 1.02 | locus YJL129C, strain trk1, hits give low values 1 | locus YJL134W, strain LCB3, hits give low values 0.989 | locus YJL154C, strain vps35, hits give low values 0.995 | locus YJL164C, strain tpk1, hits give low values 1 | locus YJL166W, strain qcr8, hits give low values 1 | locus YJL168C, strain set2, hits give low values 1 | locus YJL187C, strain SWE1 (second series), hits give low values 1.01 | locus YJL187C, strain SWE1, hits give low values 1.01 | locus YJR043C, strain POL32, hits give low values 1 | locus YJR066W, strain TOR1, hits give low values 1
